Reference: PubChem BioAssay (NCATS)
Results filed as inconclusive are left out. The source made the active and inactive calls. Unless noted, the call rests on the fitted dose curve.

Experiments:
[1] = qHTS drug screen for cell cycle checkpoint inhibitors in PARPi-resistant BRCA-mutant ovarian cancer cell lines. (AID 1963452); conditions: PEO1/OlaR viability, CellTiter-Glo luminescence, 96 h; for Z-AUC: stronger effect = lower value; further: potency means the concentration at half of the fitted maximal effect
In short: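 PEO1, PEO4 and PEO1/OlaR ovarian cancer cells, 600 per well, exposed 96 h at 37C to a dilution series. Viability read by CellTiter-Glo luminescence, normalized to DMSO and empty wells; activity summarized as Z-AUC.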

[2] = target: Cytochrome P450 1A2 (Homo sapiens) (UniProt P05177); assay: qHTS for inhibitors of CYPIA2 against the NCATS DSHEA and TCM libraries (AID 1919976; active means well fitted curve in the direction sought with a large enough effect; an effect the other way counts as inactive or inconclusive;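 further: light from luciferin formed by CYP1A2 from a pro-luciferin substrate; on the % scale 0 is the no-effect control and ±100 the full control effect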); conditions: recombinant CYP1A2 enzyme activity, luminescence; series mostly up to 37 µM
In short: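 Human CYP1A2 with its pro-luciferin substrate in supplier buffer (typically 100 mM KPO4) was pre-incubated with compounds 15 min at RT. Reaction was started with 1x NADPH regeneration solution and run 30-45 min at RT in the dark, then luminescence was read after P450-Glo detection reagent (30 min RT).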

[3] = qHTS Counterscreen for compound interference against the NCATS DSHEA and TCM libraries (AID 1919978; active means well fitted curve in the direction sought with a large enough effect; an effect the other way counts as inactive or inconclusive; further: % of control where 0% means no effect); conditions: firefly luciferase detection reagent interference, luminescence
In short: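 D-luciferin (1 uM final) or 100 mM potassium phosphate buffer alone was preincubated 15 min at RT with compounds (19.5 nM to 39.8 uM final). Luciferin detection reagent was then added and luminescence read after 30 min at RT.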

[4] = Dual reporter qHTS for agonist of Pregnane X Receptor (hPXR) against the NCATS DSHEA and TCM libraries: Fluorescence readout (AID 1920058; active means well fitted curve in the direction sought with a large enough effect; an effect the other way counts as inactive or inconclusive; further: 0% is about no effect); conditions: PXR dual reporter cells; series mostly up to 40 µM
In short: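 hPXR-Luc HepG2 cells (2000/well) in phenol red-free medium with charcoal-stripped FBS attached for 5 h, then were exposed to compounds for about 24 h at 37 °C. Viability was read by CellTiter-Fluor fluorescence (Ex/Em 405/540 nm) after 1 h.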

[5] = target: Nuclear receptor subfamily 1 group I member 2 (Homo sapiens) (UniProt O75469); assay: Dual reporter qHTS for agonist of Pregnane X Receptor (hPXR) against the NCATS DSHEA and TCM libraries: Luminescence readout (AID 1920059; active means well fitted curve in the direction sought with a large enough effect; an effect the other way counts as inactive or inconclusive; further: 0% is about no effect); conditions: hPXR dual reporter cells, luciferase luminescence agonist; series mostly up to 40 µM
Text: Assay Development and Screening Technology Laboratory (ADST)
National Center for Advancing Translational Sciences (NCATS), Rockville, MD
National Institute of Health (NIH), Bethesda, Maryland
Dietary Supplements and Natural Products have minor oversight of their safety and efficacy. We assembled a collection of Dietary Supplements and Natural Products (DSNP) as well as Traditional Chinese Medicinal (TCM) Plant extracts, which were screened against an in vitro panel of assays, including a liver cytochrome p450 enzyme panel, CAR/PXR signaling pathways, and P-gp transporter assays, to assess their activity. This pipeline facilitated the interrogation of Natural Product-Drug Interaction (NaPDI) through prominent metabolizing pathways. In addition, we compared the activity profiles of the DSNP/TCM substances with those of an approved drug collection. Many of the approved drugs have well-annotated mechanisms of action (MOA) while the MOAs for most of the DSNP and TCM samples remain unknown. Based on the premise that compounds with similar activity profiles tend to share similar targets or MOA, we clustered the library activity profiles to identify overlap with the NCATS Pharmaceutical Collection to predict the MOAs of the DSNP/TCM substances. Overall, we highlight four significant bioactivity profiles (measured by p-values) as examples of this prediction. To assess broad cytotoxicity, we employed screening against a HepG2 cell line. In addition, transporter-mediated drug interactions are utilized in the characterization of DDIs using a P-glycoprotein (P-gp) assays. To profile potential P-gp activity, a differential cell viability was measured against two cell lines: a parental KB-3-1 human cervical adenocarcinoma cell line and the drug-resistant subline KB-8-5-11 that overexpresses P-gp.
To this end, we profiled both collections for potential CAR and/or PXR activity, employing a previously published 1536-well qHTS assay.
[1] Lee TD, et al. A High-Throughput Screen of a Library of Therapeutics Identifies Cytotoxic Substrates of P-glycoprotein. Mol Pharmacol. Nov 2019;96(5):629-640. doi:10.1124/mol.119.115964
For PXR luciferase reporter gene assays, we used hPXR-LucHepG2cells provided by Dr. Taosheng Chen (Department of Chemical Biology and Therapeutics, St. Jude Children's Research Hospital). Cells were cultured in EMEM supplemented with 10% fetal bovine serum, 100U/mL penicillin and 100ug/mL streptomycin, and 500ug/mL of geneticin.
PROTOCOL TABLE (as described by Inglese J, Shamu CE and Guy RK. 2007)
SEQUENCE No. (e.g., 1, 2, 3, etc.); […] (e.g., Cells, Incubation, Reagent, etc.); VALUE; DESCRIPTION.
1; Cells; 5 uL; hPXR-LucHepG2; white solid-bottom Greiner plate.
2; Incubation; 5h; 37C, 95% humidity, 5% CO2
3; Compounds and control; 23 nL; Kalypsis pintool (Wako USA).
4; Reagent; 1uL; rifampicin (RIF) in the antagonist mode.
6; Reagent; 1 uL; CellTiter-Fluor detection reagent.
7; Incubation; 1 hr; 37C, 5% CO2.
8; Read; Fluorescence; ViewLux plate reader.
9; Reagent; 4 uL; ONE-Glo Luciferase detection reagent.
10; Incubation; 30 min; room temperature.
11; Read; Luminescence; ViewLux plate reader.
NOTES (numbers refer to Sequence numbers above)
1. Briefly, 5uL of hPXR-LucHepG2 cells in phenol red-free DMEM containing 5% charcoal-stripped FBS, 1 mM sodium pyruvate (Invitrogen), 2 mM L-glutamine (Invitrogen), and 100 U/mL penicillin and 100ug/mL streptomycin were dispensed using a BioRAPTR FRD at 4 x 10^5cells/mL (2000cells/well) in tissue culture-treated 1536-well white assay plates (GreinerBio-One).
2. Plates were incubated for 5h at 37C, 95% humidity, and 5% CO2 to allow for cell attachment.
3. Compounds (final concentration for most substances ranged from 15.6 nM to 45.9uM), positive control rifampicin (RIF; final concentration range of 2.8 nM to 92uM for the agonist mode), and cytotoxicity control tetraoctyl ammonium bromide (final concentration of 92uM) were transferred (23 nL) via pintool (Wako Automation).
4-5. […]

[6] = target: Nuclear receptor subfamily 1 group I member 2 (Homo sapiens) (UniProt O75469); assay: Dual reporter qHTS for antagonist of Pregnane X Receptor (hPXR) against the NCATS DSHEA and TCM libraries: Luminescence Readout (AID 1920060; active means well fitted curve in the direction sought with a large enough effect; an effect the other way counts as inactive or inconclusive; further: 0% is about no effect); conditions: hPXR dual reporter cells, luciferase luminescence, antagonist mode; series mostly up to 40 µM
In short: (§1)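 Rifampicin-stimulated (2 uM final) hPXR-luciferase HepG2 cells were treated for 24 h with DSNP/TCM substances. Viability came from CellTiter-Fluor fluorescence, reporter activity from ONE-Glo luminescence.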

[7] = Dual reporter qHTS for antagonist of Pregnane X Receptor (hPXR) against the NCATS DSHEA and TCM libraries: Fluorescence Readout (AID 1920061; active means well fitted curve in the direction sought with a large enough effect; an effect the other way counts as inactive or inconclusive; further: 0% is about no effect); conditions: PXR dual reporter cells, antagonist mode; series mostly up to 40 µM
In short: as §1

[8] = measured here: PEO1 parental Z-AUC

Chain of Nuclear receptor subfamily 1 group I member 2 (Homo sapiens) (O75469 whole entry, looked up): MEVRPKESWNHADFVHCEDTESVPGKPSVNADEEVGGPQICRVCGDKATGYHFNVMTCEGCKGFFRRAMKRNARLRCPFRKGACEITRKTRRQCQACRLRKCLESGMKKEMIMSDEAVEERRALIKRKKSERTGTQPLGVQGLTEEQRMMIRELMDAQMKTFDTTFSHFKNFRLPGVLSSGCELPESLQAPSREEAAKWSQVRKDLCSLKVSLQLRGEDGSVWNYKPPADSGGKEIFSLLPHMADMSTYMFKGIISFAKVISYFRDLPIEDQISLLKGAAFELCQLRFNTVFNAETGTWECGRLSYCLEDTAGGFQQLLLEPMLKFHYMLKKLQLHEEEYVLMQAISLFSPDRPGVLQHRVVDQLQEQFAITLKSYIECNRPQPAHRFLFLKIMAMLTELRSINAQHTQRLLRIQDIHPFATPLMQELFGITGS
Chain of Cytochrome P450 1A2 (Homo sapiens) (P05177 whole entry, looked up): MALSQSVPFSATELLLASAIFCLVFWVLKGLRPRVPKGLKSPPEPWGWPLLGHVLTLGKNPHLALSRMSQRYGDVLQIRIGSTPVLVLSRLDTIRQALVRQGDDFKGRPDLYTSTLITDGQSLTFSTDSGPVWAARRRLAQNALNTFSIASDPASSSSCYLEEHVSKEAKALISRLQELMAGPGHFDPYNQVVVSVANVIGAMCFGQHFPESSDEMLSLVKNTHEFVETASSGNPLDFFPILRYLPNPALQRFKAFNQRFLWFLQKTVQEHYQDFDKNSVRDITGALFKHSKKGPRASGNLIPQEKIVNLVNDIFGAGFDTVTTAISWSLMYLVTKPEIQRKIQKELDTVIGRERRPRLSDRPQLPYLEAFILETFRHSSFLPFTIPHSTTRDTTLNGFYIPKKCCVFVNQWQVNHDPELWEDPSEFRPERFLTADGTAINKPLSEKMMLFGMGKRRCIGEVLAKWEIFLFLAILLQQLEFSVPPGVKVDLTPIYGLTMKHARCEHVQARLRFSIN

With `CC(=O)c1cnc2ccc(-c3cc(Cl)c(O)c(Cl)c3)nc2c1NC1CCC(CN(C)C)CC1` (stereo unspecified) the Potency [1] was 252 nM (active), the Z-AUC [1, 8] was -1.7 and the Z-AUC ([1]; measured here: PEO4 Z-AUC) was -1.3.
In the case of `O=C(c1ccc(NS(=O)(=O)c2cccc3cccnc23)cc1)N1CCN(CC2CC2)CC1`, the Z-AUC [1] was -0.157 (inactive), the Z-AUC [1, 8] was -0.299 and the Z-AUC ([1]; measured here: PEO4 Z-AUC) was -0.11.
In the case of `NCc1ccc(OCCCc2sc(-c3ccc4c(c3)/C(=N/Nc3nc5ccccc5s3)CCC4)nc2C(=O)O)cc1`, the Z-AUC [1] was 1.02 (inactive), the Z-AUC [1, 8] was 1.09 and the Z-AUC ([1]; measured here: PEO4 Z-AUC) was 0.501.
For `CN(C)C/C=C/C(=O)Nc1ccc(C(=O)Nc2cccc(Nc3ncc(Cl)c(-c4c[nH]c5ccccc45)n3)c2)cc1`, the Z-AUC [1] was -2.19 (inactive), the Z-AUC [1, 8] was -3.23 and the Z-AUC ([1]; measured here: PEO4 Z-AUC) was -2.66.
For `O=C(NC[C@H](O)CN1CCc2ccccc2C1)c1cc(NC2COC2)ncn1`, the Z-AUC [1] was 0.421 (inactive), the Z-AUC [1, 8] was 0.62 and the Z-AUC ([1]; measured here: PEO4 Z-AUC) was 0.347.
For `C[C@H]1[C@H](C)CC[C@]2(C(=O)O)CC[C@]3(C)C(=CC[C@@H]4[C@@]5(C)C[C@@H](O)[C@H](O)[C@@](C)(CO)[C@@H]5CC[C@]43C)[C@H]12`, the outcome [2] was “inactive”, the max response [3] was 2.22% (inactive) and the outcome [4] was “inactive”. For the same compound, the outcome [5] was “inactive”, the outcome [6] was “inactive” and the outcome [7] was “inactive”. The Z-AUC [1] was 1.03 (inactive), the Z-AUC [1, 8] was 0.608 and the Z-AUC ([1]; measured here: PEO4 Z-AUC) was 0.842.
With `CN(C)c1cccc(-c2c3c(=O)n(-c4ccccc4Cl)[nH]c3cc(=O)n2C)c1` the Z-AUC [1] was -0.625 (inactive), the Z-AUC [1, 8] was -0.313 and the Z-AUC ([1]; measured here: PEO4 Z-AUC) was -0.353.
For `Cc1nn(C)c(COc2ccc(N3CCN(S(=O)(=O)N(C)C)CC3)cc2)c1-c1cccc2c(CCCOc3cccc4ccccc34)c(C(=O)O)n(CCN3CCOCC3)c12`, the Z-AUC [1] was 0.0442 (inactive), the Z-AUC [1, 8] was 0.77 and the Z-AUC ([1]; measured here: PEO4 Z-AUC) was 0.53.
With `CO[C@@H]1COCC[C@@H]1N[C@@H]1CC[C@@](C(=O)N2CCc3ncc(C(F)(F)F)cc3C2)(C(C)C)C1` the Z-AUC [1] was 0.278 (inactive), the Z-AUC [1, 8] was 1.21 and the Z-AUC ([1]; measured here: PEO4 Z-AUC) was 1.12.
With `C=Cc1cc(O)cc2nc(-c3ccc(O)c(F)c3)oc12` the Z-AUC [1] was 0.0399 (inactive), the Z-AUC [1, 8] was 0.836 and the Z-AUC ([1]; measured here: PEO4 Z-AUC) was 0.548.
With `OC[C@H]1O[C@@H](n2cnc3c2NC=NC[C@H]3O)C[C@@H]1O` the Z-AUC [1] was -0.043 (inactive), the Z-AUC [1, 8] was 0.0818 and the Z-AUC ([1]; measured here: PEO4 Z-AUC) was 0.0721.
With `COc1ncc(-c2ccc3c(Nc4cc(Oc5cc(F)cc(F)c5)cc(C(=O)O)c4)c(S(=O)(=O)NC4CC4)cnc3c2)c(OC)n1` the Z-AUC [1] was -0.517 (inactive), the Z-AUC [1, 8] was -0.369 and the Z-AUC ([1]; measured here: PEO4 Z-AUC) was -0.317.
With `CC(C)Nc1cc(-c2c[nH]c(C(=O)N[C@H](CO)c3cccc(Cl)c3)c2)c(Cl)cn1` the Potency [1] was 8710 nM (active), the Z-AUC [1, 8] was -1.89 and the Z-AUC ([1]; measured here: PEO4 Z-AUC) was -1.82.
In the case of `CC(C)(O)CNc1nc(Nc2ccnc(C(F)(F)F)c2)nc(-c2cccc(C(F)(F)F)n2)n1`, the Z-AUC [1] was 0.352 (inactive), the Z-AUC [1, 8] was 0.62 and the Z-AUC ([1]; measured here: PEO4 Z-AUC) was 0.79.
For `NS(=O)(=O)OC[C@@H]1C[C@@H](n2ccc3c(N[C@H]4CCc5ccccc54)ncnc32)C[C@@H]1O`, the Potency [1] was 347 nM (active), the Z-AUC [1, 8] was -1.6 and the Z-AUC ([1]; measured here: PEO4 Z-AUC) was -1.88.
